Experimental data from PubChem BioAssay (NCI).
This is part of a sample that, as a whole, favours compounds with a hit. Of some 79,000 tested, about 15% had one in any assay. Unmarked numbers belong to inactive results. Activity calls are given as the source filed them. Cut-off read from the data, not from the text of the source: active = growth inhibition above about 70%; inactive = the rest. Where a SMILES comes first, the peptide text is derived from it. The star is where a group is joined. Boc = CC(C)(C)OC(=O)*; OSu = O=C1CCC(=O)N1O*

How the values were obtained:
[1] = NCI Yeast Anticancer Drug Screen. Data for the rad50 strain (AID 155);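 note: 0% = growth of vehicle-only cultures of the same strain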; settings: S. cerevisiae rad50 strain growth inhibition; at 50.0 µM; hits give high values
Procedure, shortened: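 Yeast carrying a defined DNA repair defect were exposed to test compounds, and growth was compared with vehicle-treated controls to give percent inhibition.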

[2] = NCI Yeast Anticancer Drug Screen. Data for the mec2-1 strain (AID 157); settings: S. cerevisiae mec2-1 strain, at 50.0 µM, hits give high values
Procedure, shortened: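 Compounds were applied to mec2-1 yeast cells. Their growth was then compared with that of vehicle-treated cultures to give growth inhibition.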

[3] = NCI Yeast Anticancer Drug Screen. Data for the sgs1 mgt1 strain (AID 161);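 note: 0% = growth of cultures given vehicle only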; settings: S. cerevisiae sgs1 mgt1 strain, at 50.0 µM, hits give high values
Procedure, shortened: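 Percent growth inhibition was derived by comparing compound-exposed mutant yeast with vehicle-exposed cultures. The strain carries alterations in DNA damage repair.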

[4] = NCI Yeast Anticancer Drug Screen. Data for the cln2 rad14 strain (AID 165);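 note: 0% = growth equal to vehicle treated cultures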; settings: S. cerevisiae cln2 rad14 strain, at 50.0 µM, hits give high values
Procedure, shortened: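 Strain: cln2 rad14 yeast, altered in cell cycle control and DNA damage repair. Read-out: growth inhibition vs vehicle.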

[5] = NCI Yeast Anticancer Drug Screen. Data for the bub3 strain (AID 167); settings: S. cerevisiae bub3 mutant strain, at 50.0 µM, hits give high values
Procedure, shortened: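 Compounds were applied to a genetically altered yeast strain carrying a cell-cycle control defect. Growth inhibition was scored against vehicle-treated controls.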

[6] = NCI Yeast Anticancer Drug Screen. Data for the mlh1 rad18 strain (AID 175); settings: S. cerevisiae mlh1 rad18 strain growth inhibition; at 50.0 µM; hits give high values
Procedure, shortened: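 A repair-deficient yeast strain is exposed to test compound, and growth is scored relative to vehicle-treated controls.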

Compound | growth inhibition [1] | growth inhibition [2] | growth inhibition [3] | growth inhibition [4] | growth inhibition [5] | growth inhibition [6]
c1ccc2c(c1)cc1n2CC2CN=NC12 (stereo not given) | -5.85% | 14.4% | -27.4% | 12.3% | -5.55% | 10.1%
O=C1c2cc(Cl)ccc2-c2cc(Cl)c(Cl)cc21 | -0.8% | -2.05% | 10.4% | -29.9% | -3.45% | 26.6%
O=C(O)C(Oc1ccc(Cl)cc1Cl)C(Oc1ccc(Cl)cc1Cl)C(=O)O (stereo not given) | -3.95% | -4.1% | -9.95% | -15.5% | 1.75% | 3.75%
CCOC(=O)C1=CC2CCOC2O1 (stereo not given) | -19.8% | -14.8% | 5.85% | -28.7% | -9.5% | 5.5%
N#Cc1cccc(/C=C\C(=O)c2ccccc2)c1 | 22.9% | 8.65% | 5.4% | 17.3% | 61% | 13.9%
OCC(CO)=C1c2ccccc2-c2ccccc21 | 11% | -6.2% | -8.15% | -28.8% | -1.5% | 5.55%
Nc1ncc2c(n1)SCC2 | -10.3% | -5.8% | -8.25% | -19.7% | -17.6% | -19.6%
C#CCC1CCCC/C1=N\Nc1ccc([N+](=O)[O-])cc1[N+](=O)[O-] (stereo not given) | 2.25% | 3.2% | -4.4% | -1.75% | 4.4% | 4.1%
Cc1ccc(S(=O)(=O)Oc2ccccc2OS(=O)(=O)c2ccc(C)cc2)cc1 | 3.4% | 2.35% | -13.9% | -4.1% | -5% | 0.75%
COc1ccc2ccccc2c1Br | -11.3% | 8.25% | -3.25% | -24.1% | -19.3% | 8.65%
Cc1cc2c(C(C)C)c(O)c(O)c(C=Nc3ccc(-c4ccccc4)cc3)c2c(O)c1-c1c(C)cc2c(C(C)C)c(O)c(O)c(C=Nc3ccc(-c4ccccc4)cc3)c2c1O | -24.2% | -10.4% | -24.2% | -15.2% | -8.5% | -7.4%
COC(=O)[C@@]1(C)/C(=N/NS(=O)(=O)c2ccc(C)cc2)CCC[C@@H]1C | 11.4% | -23% | -7.15% | 3.05% | -1.4% | -1.85%
O=C(/C=C/c1ccc(Cl)cc1)c1ccc(Cl)s1 | -52% | -48.8% | -23.1% | -16.2% | -16.1% | -24.9%
COc1ccc(N2C(=O)[C@@H](N=[N+]=[N-])[C@@H]2[C@H]2COC(C)(C)O2)cc1 | 1.95% | -14.3% | 1.3% | 5% | 3.35% | 9%
COC(=O)c1cc2c(cc1CC(Cc1ccc3c(c1)CCCC3)C(=O)OC)CCCC2 (stereo not given) | -2.1% | 1.35% | -15.2% | 2.35% | -2.25% | -5.15%
Clc1ccc2ccc3ccc(Cl)nc3c2n1 | 18.5% | 20.4% | 26.4% | -18.5% | 8.5% | 9.95%
CC(=O)Oc1cccc(O)c1 | -1.55% | -3.65% | -15.2% | -22.5% | -4.15% | 3%
CC(C)(C)OC(=O)NC(Cc1ccc(O)cc1)C(=O)NC(CCCCN)C(=O)NC(Cc1ccc(O)cc1)C(=O)NC(CCCCN)C(=O)ON1C(=O)CCC1=O (stereo not given) (Boc-YKYK-OSu; configuration not given here) | -12.2% | -15.5% | -6.7% | 29.1% | -2.8% | 4.45%
Cc1ccc(S(=O)(=O)N/N=C(\C(=O)c2ccccc2)c2ccccc2)cc1 | 45% | 18.2% | 39.4% | 28.1% | 23.6% | 36.6%
CCNC(=O)CCN(C(=O)O)S(=O)(=O)c1ccc(NC(=O)c2ccccc2)cc1 | -23.2% | -14.8% | -2.55% | 0.25% | -8.7% | -13.9%

Compound | growth inhibition [1] | growth inhibition [2] | growth inhibition [3] | growth inhibition [4] | growth inhibition [5] | growth inhibition [6]
C/C(N=NC(=S)N1CCCCC1C)=C1\C=CC=CN1O (stereo not given) | 49.2% | 4.25% | 54.7% | 89.4% (active) | 20.1% | 20.6%
N#Cc1nc(NC(=O)c2ccccc2)sc1N | -5.7% | -29.9% | -27.6% | 11.2% | 4.2% | -10.2%
O=c1ncc2ccccc2[nH]1 | -19.9% | -10.7% | -9.6% | -4.3% | -12.8% | -23.9%
CC(=O)Nc1ccc(NC(=O)Nc2cc(Cl)ccc2C)cc1 | 14.3% | 5.05% | 0.7% | 13.1% | 17.8% | 5.1%
Cc1ccccc1CN(C)CCCO | 4.1% | -13% | -16.8% | -16.1% | -3.85% | 1.05%
CN1C(C)(C)CC(CN2c3ccccc3Sc3ccccc32)C1(C)C (stereo not given) | 34.2% | 6.8% | 37.9% | -19.3% | 27.9% | 45.2%
O=C1CCC2=C3C4CCCC5OC6CC(=O)CCC6=C(C6CCCC(OC2C1)C36)C54 (stereo not given) | 5.5% | -2.15% | 6.55% | 11.2% | 25.6% | 17.4%
CC(C)C1OCC(CO)([N+](=O)[O-])CO1 (stereo not given) | -45% | -18.4% | -21.8% | -54.5% | 1.35% | -6.15%
CC(NC(=O)CNC(=O)CN)C(N)=O (stereo not given) | -23.9% | -0.65% | -17.1% | 5.9% | 8.25% | -17.2%
O=C(O)c1c[nH]c2cc(OCc3ccc(Br)cc3)ccc2c1=O | 13.8% | 0.65% | -1.85% | 6.9% | 2.5% | 9.45%
Cc1cccc(/C=N/NC(=S)N2CCCCCC2)n1 | 89.3% (active) | 93.2% (active) | 92.1% (active) | 92.8% (active) | 92.2% (active) | 89% (active)
O=C(N/N=C/c1c(O)ccc2ccccc12)c1ccccc1 | 29% | 11.3% | 42.1% | 5% | 16.1% | 26.4%
C[C@H](CCC(=O)NCC(=O)O)[C@H]1CC[C@H]2[C@@H]3[C@H](O)C[C@@H]4C[C@H](O)CC[C@]4(C)[C@H]3CC[C@]12C | 14.2% | -13.4% | 0.15% | 4.05% | -0.3% | 6.5%
O/N=C1/CCCCc2ccccc21 | -13.4% | 0.95% | -21.2% | -29.7% | -14.4% | -15.2%
C=CCOC(=O)NC(CCC(=O)OC)C(=O)O (stereo not given) | -0.5% | -2.1% | -6.25% | -9.3% | -2.45% | -0.2%
CCOC(=O)C(C#N)(Cc1ccccc1CC(C#N)(NC(C)=O)C(=O)OCC)NC(C)=O (stereo not given) | -4.9% | -0.25% | -10.1% | -0.3% | -3.4% | 10.7%
Cc1nc(C)c(N2CCN(C#N)CC2)c(=O)[nH]1 | -52.6% | -23.6% | -29.1% | 0.35% | -11.7% | -40.2%
C[N+](C)(C)Cc1cc2ccccc2c2ccccc12 | -23% | -8.9% | -18.8% | -9.55% | -8.35% | 20.1%
O=C(c1cccc(F)c1)c1ccccc1Cc1ccccc1 | -4.45% | 4.2% | -8.05% | 19.4% | -3.1% | -11.4%
O=c1oc2c(Cl)cc(Cl)cc2cc1-c1nc2ccccc2[nH]1 | 29.1% | 38.2% | 15.6% | 9.65% | 14.1% | 12.6%
